PubChem BioAssay (NCATS)
Records with an inconclusive call do not appear. Activity calls are given as the source filed them. Calls follow the shape of the dose curve; as a rule, active = well fitted activation curve with a large enough effect; inconclusive = small, poorly fitted or top-dose-only effect; inactive = flat fitted curve, though single readings scatter.

Test: Primary redox qHTS assay for identification of artifact compounds. (AID 1845223);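 also: 0% = DMSO and 100% = reference compound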
Settings: Amplex Red/HRP redox cycling with DTT, fluorescence; series mostly up to 53.8 µM; redox activity (% of DA3003): at the top concentration
How it was run: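 Redox-cycling detection via DTT (250 uM final) oxidation coupled to Amplex Red (25 uM)/HRP (250 mU/mL) in HBSS. 15 min preincubation plus 30 min after DTT, room temperature. Ex/Em 525/598 nm; 4-parameter Hill fit against DMSO and 10 uM DA3003.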

Row | SMILES | redox activity (% of DA3003)
1 | CCC(C)/C=C(C)/C=C/C1=CC2=C(Cl)C(=O)C(C)(O)C(=O)C2(O)C(OC)O1 (stereo not given) | 13.9% [at 25.6 µM] (inactive)
2 | O=C(CCc1ccccc1)c1c(O)c([C@@H]2O[C@H](CO)[C@@H](O)[C@H](O)[C@H]2O)c(O)c([C@@H]2O[C@H](CO)[C@@H](O)[C@H](O)[C@H]2O)c1O | -15.3% [at 25.6 µM] (inactive)
3 | COc1cc(CC2COC(c3ccc(OC4OC(CO)C(O)C(O)C4O)c(OC)c3)C2CO)ccc1O (stereo not given) | -10.9% [at 25.6 µM] (inactive)
4 | CC(=O)/C=C/C1(O)C(C)(C)CC(O)CC1(C)O (stereo not given) | -3.01% (inactive)
5 | OC[C@@]1(O)CO[C@H](OC[C@H]2O[C@@H](OC(CCCCc3ccc(O)cc3)CCc3ccc(O)cc3)[C@H](O[C@H]3OC[C@](O)(CO)[C@H]3O)[C@@H](O)[C@@H]2O)[C@@H]1O (stereo not given in full) | 11.1% [at 25.6 µM] (inactive)
6 | CC1=CC(=O)C(=C(C)C)CC2C(C)(O)CCC12O (stereo not given) | -10.8% (inactive)
7 | CC(=O)/C=C/C1(O)C(C)CC(O[C@@H]2O[C@H](CO)[C@@H](O)[C@H](O)[C@H]2O)CC1(C)C (stereo not given in full) | -0.116% [at 25.6 µM] (inactive)
8 | COC(=O)C1(O)C(OC(C)=O)CCC2C3(CC(c4ccoc4)OC3=O)C(C)=CCC21C(=O)OC (stereo not given) | 16.2% [at 25.6 µM] (inactive)
9 | Cc1occc1C(=O)n1ccnc1 | -1.41% (inactive)
10 | O=C(Nc1cc(-c2ccccc2)nn1-c1ccccc1F)c1ccc([N+](=O)[O-])cc1 | -3.82% (inactive)
